Measured values: the supplement of paper PMC10849652
Targets with a hit are over-represented here; the source holds about 8,800 in all. About 0.5% of all pairs of compound and target were hits. Unmarked numbers belong to inactive results.

Compound: CC1=C(SC2=C1C(=N[C@H](C3=NN=C(N32)C)CC(=O)N)C4=CC=C(C=C4)Cl)C
Experiment: log2 fold change, soluble protein after heating vs DMSO (PISA); higher = thermal stabilisation; K562 lysate, 10 uM; active = over 0.2 and 3.5 SD of the protein, either way, in both replicates (recomputed)
In short: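 A 30 min treatment with 10 μM compound was applied to crude K562 extract at 1 mg/mL protein in PBS pH 7.4 with 1 mM MgCl2. Heating for 3 min spanned 48°C-58°C, after which aliquots were pooled, adjusted to 0.5% NP-40 at 4°C and spun at 21,000xg for 90 min. TMTpro 16plex LC-MS/MS of the supernatant, with channel sums equalised, gave values recorded as log-two fold change in thermal stability against solvent controls, from duplicates.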

Sequence of UniProt Q6P4F2 (Q6P4F2 whole entry, looked up): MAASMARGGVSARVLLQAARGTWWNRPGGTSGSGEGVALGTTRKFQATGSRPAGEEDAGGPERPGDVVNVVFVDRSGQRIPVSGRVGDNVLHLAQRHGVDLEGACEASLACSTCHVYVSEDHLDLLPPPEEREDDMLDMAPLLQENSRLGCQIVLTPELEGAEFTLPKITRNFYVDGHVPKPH
Sequence of UniProt Q6P2E9 (Q6P2E9 whole entry, looked up): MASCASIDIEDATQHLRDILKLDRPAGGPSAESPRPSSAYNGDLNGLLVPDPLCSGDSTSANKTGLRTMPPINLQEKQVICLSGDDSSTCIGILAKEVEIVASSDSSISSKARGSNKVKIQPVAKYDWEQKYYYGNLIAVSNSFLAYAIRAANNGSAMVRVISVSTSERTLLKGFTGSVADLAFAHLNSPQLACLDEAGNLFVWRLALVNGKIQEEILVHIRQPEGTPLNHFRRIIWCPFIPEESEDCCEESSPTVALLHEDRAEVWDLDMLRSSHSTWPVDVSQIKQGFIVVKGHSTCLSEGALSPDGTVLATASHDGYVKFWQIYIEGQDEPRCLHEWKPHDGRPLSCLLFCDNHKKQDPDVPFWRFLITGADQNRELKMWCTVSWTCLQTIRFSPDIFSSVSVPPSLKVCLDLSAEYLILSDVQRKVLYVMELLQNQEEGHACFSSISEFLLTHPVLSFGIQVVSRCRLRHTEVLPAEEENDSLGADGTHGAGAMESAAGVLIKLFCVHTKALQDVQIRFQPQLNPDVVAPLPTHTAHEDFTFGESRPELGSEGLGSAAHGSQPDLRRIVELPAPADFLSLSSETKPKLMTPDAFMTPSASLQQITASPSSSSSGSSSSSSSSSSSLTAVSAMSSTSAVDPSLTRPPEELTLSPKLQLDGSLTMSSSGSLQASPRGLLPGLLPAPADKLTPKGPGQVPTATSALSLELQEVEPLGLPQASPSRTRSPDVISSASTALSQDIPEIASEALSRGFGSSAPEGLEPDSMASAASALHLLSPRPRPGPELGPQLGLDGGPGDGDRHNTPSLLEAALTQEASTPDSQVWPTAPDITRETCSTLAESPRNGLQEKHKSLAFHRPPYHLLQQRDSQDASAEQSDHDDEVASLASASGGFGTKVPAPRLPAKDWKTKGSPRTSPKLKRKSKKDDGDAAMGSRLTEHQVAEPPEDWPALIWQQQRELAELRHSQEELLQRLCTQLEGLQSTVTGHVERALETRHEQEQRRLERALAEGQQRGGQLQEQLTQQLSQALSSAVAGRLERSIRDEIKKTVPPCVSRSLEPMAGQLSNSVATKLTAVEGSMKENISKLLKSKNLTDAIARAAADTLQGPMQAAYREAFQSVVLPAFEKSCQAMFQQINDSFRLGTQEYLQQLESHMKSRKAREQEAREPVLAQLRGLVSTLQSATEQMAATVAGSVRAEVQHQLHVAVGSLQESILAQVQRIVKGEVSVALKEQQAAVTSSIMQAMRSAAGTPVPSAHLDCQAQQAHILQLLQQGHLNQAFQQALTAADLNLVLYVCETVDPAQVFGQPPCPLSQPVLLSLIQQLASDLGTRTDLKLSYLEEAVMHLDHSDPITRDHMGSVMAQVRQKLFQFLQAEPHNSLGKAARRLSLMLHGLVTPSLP
Sequence of UniProt O14893 (O14893 whole entry, looked up): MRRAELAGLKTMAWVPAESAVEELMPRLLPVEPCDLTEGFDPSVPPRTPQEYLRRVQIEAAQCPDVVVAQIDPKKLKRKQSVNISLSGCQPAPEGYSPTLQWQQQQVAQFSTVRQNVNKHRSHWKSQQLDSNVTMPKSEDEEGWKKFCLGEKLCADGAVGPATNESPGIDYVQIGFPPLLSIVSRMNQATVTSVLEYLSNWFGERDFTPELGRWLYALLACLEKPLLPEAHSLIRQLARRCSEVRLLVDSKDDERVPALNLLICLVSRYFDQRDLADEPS
Sequence of UniProt Q6IPR1 (Q6IPR1 whole entry, looked up): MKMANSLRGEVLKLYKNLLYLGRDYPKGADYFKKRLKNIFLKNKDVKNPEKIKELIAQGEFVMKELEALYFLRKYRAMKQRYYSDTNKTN
Sequence of UniProt Q8N6R0 (Q8N6R0 whole entry, looked up): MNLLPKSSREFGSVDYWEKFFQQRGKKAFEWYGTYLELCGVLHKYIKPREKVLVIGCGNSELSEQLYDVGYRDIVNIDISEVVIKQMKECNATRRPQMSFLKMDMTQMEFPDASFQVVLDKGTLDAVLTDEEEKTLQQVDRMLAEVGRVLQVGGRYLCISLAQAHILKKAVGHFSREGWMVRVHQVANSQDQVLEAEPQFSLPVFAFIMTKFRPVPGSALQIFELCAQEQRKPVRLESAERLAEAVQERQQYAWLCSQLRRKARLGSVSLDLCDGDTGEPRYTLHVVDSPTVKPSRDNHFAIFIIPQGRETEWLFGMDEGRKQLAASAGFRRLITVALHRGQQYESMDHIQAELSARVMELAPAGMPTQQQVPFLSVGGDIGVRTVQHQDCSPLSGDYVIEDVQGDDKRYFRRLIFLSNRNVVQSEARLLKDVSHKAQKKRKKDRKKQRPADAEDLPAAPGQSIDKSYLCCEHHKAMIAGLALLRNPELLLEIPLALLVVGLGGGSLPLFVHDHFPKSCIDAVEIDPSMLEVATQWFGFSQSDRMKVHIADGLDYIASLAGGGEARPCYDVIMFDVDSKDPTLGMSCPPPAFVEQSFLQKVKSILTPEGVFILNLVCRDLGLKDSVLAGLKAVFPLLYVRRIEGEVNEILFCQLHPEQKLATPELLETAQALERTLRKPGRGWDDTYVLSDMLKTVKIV
Sequence of UniProt Q9UK97 (Q9UK97 whole entry, looked up): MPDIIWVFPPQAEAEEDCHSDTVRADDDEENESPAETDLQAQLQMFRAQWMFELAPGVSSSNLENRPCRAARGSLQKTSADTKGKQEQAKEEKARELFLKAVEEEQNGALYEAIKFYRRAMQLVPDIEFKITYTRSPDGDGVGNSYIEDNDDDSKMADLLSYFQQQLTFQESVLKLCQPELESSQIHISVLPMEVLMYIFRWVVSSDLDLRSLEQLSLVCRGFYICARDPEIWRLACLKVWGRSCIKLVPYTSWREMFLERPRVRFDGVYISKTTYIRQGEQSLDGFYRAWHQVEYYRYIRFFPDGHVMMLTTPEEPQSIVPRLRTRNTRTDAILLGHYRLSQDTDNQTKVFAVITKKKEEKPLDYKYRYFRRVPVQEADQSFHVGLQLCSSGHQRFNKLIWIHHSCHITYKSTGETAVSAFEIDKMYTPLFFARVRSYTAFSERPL
Sequence of UniProt Q8TB52 (Q8TB52 whole entry, looked up): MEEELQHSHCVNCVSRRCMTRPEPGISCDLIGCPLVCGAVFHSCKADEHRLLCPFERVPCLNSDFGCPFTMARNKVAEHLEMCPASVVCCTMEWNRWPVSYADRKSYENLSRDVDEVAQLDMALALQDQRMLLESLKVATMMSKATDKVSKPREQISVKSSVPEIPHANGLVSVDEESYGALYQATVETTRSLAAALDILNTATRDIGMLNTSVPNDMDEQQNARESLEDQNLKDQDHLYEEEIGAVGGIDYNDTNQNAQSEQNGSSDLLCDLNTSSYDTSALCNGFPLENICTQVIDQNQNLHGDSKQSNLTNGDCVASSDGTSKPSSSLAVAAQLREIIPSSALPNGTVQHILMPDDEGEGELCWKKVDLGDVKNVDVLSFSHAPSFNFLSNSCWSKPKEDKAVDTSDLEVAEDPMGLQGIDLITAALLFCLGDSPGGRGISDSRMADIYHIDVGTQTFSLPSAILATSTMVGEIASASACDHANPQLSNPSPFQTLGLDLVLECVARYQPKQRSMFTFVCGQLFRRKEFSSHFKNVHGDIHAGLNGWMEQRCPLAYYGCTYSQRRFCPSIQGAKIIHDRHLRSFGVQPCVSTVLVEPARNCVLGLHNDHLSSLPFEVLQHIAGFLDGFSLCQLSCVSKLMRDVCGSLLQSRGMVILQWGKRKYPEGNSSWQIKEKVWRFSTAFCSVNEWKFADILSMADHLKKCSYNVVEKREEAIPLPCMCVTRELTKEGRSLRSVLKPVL
Sequence of UniProt P23919 (P23919 whole entry, looked up): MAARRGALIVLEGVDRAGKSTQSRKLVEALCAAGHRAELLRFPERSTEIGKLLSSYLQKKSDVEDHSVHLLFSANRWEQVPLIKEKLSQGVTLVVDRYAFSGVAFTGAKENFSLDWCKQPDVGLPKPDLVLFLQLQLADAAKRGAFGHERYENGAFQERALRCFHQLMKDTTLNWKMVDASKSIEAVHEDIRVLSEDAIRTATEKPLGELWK
Sequence of UniProt Q9UJ14 (Q9UJ14 whole entry, looked up): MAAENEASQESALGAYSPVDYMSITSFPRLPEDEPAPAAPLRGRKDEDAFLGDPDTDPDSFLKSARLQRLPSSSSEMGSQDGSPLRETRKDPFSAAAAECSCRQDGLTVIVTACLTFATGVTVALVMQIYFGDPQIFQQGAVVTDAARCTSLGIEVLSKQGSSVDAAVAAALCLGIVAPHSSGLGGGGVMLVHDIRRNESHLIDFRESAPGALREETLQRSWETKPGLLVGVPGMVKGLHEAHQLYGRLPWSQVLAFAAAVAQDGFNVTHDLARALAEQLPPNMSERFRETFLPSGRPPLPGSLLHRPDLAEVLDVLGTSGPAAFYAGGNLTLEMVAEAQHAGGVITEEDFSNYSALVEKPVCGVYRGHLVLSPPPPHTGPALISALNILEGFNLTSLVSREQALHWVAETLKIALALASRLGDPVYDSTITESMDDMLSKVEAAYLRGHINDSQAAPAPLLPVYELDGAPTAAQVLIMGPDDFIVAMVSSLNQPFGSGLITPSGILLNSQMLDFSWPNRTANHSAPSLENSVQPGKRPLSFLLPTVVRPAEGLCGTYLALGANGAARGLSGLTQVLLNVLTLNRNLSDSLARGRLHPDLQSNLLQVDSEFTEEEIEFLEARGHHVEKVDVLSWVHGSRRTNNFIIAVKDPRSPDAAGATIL
Sequence of UniProt O43768 (O43768 whole entry, looked up): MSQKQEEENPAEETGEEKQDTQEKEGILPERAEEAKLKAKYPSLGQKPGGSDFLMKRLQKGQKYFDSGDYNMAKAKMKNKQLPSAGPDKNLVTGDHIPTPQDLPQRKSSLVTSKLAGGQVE
Sequence of UniProt P41567 (P41567 whole entry, looked up): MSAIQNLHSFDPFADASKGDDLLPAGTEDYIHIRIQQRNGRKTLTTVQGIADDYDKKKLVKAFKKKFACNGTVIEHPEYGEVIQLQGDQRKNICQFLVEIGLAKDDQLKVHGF

Row | Target | log2 fold change
1 | GEMIN2 (UniProt O14893) | 0.01
2 | FYB1 isoform 3 (UniProt O15117) | 0.039
3 | FANCD2 isoform 1 (UniProt Q9BXW9) | 0.039
4 | EIF2B5 (UniProt Q13144) | 0.007
5 | DTYMK (UniProt P23919) | 0.014
6 | FDX2 (UniProt Q6P4F2) | 0.021
7 | FNBP1L (UniProt Q5T0N5) | -0.009
8 | GGA2 (UniProt Q9UJY4) | 0.011
9 | FBXO30 (UniProt Q8TB52) | 0.011
10 | ESRRA (UniProt P11474) | -0.018
11 | EIF1 (UniProt P41567) | -0.034
12 | GEMIN4 (UniProt P57678) | -0.015
13 | ESPL1 (UniProt Q14674) | 0.129
14 | EIF3I (UniProt Q13347) | 0.022
15 | DTL (UniProt Q9NZJ0) | 0.038
16 | FADS3 (UniProt Q9Y5Q0) | 0.018
17 | GGT7 (UniProt Q9UJ14) | 0.017
18 | ETFRF1 (UniProt Q6IPR1) | 0.058

Row | Target | log2 fold change
19 | FBXO9 (UniProt Q9UK97) | -0.112
20 | EXTL2 (UniProt Q9UBQ6) | 0.235
21 | ERI1 (UniProt Q8IV48) | -0.061
22 | FAM53B (UniProt Q14153) | -0.039
23 | EP400 isoform 5 (UniProt Q96L91) | 0.024
24 | ENO1, A0A2R8YEM5 | -0.096
25 | GART (UniProt P22102) | 0.047
26 | ESYT2 (UniProt H7BXI1) | 0.018
27 | EIF2B3 (UniProt Q9NR50) | 0.008
28 | EP300 (UniProt Q09472) | -0.013
29 | EEF1AKNMT (UniProt Q8N6R0) | -0.073
30 | ERLIN2 (UniProt O94905) | -0.007
31 | EPB41, A0A2R8Y6D0 | 0.028
32 | FAM83D (UniProt Q9H4H8) | 0.023
33 | EDC4 (UniProt Q6P2E9) | 0.005
34 | EPHX2 (UniProt P34913) | 0.006
35 | GAMT (UniProt Q14353) | -0.083
36 | ENSA isoform 3 (UniProt O43768) | -0.027
